Data on 32 compounds can be found in PubChem BioAssay AID720706 (Broad Institute, 2013).

About 5,500 (1.6%) of roughly 350,000 compounds were called active.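 How the source made its calls: active means significant combined selectivity score with lowered wild-type GFP, culture density cut under 30%, mutant RFP and density less affected; inactive means any of these conditions unmet.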 Only a selection was taken, and actives are over-represented in it overall.

A short description of this test: GFP drop in mixed WT/humanized-ribosome E. coli culture – GFP/RFP fluorescence, OD600, single point, bacterial rRNA inhibitor project, primary screen (AID 720706). As to conditions: E. coli WT GFP vs humanized-ribosome RFP mutants, 24 h; GFP signal change (wild-type ribosome): stronger effect = lower value, DMSO median 0, no signal -100; OD600 change: measured here: OD600 growth, DMSO median 0, no signal -100; RFP signal change: measured here: RFP humanized mutant strains, DMSO median 0, no signal -100, concentration not given here.
In the case of `C[C@H](CO)N1C[C@H](C)[C@H](CN(C)Cc2ccc(C(=O)Nc3ccccc3N)cc2)Oc2ccc(NS(C)(=O)=O)cc2C1=O`, the GFP signal change (wild-type ribosome) is 5.88% (inactive), the OD600 change is 6.32% and the RFP signal change was 0.92%.

With `C[C@@H]1CN([C@H](C)CO)C(=O)c2cc(C#CC3CC3)cnc2O[C@H]1CN(C)C(=O)CC1CC1`, the GFP signal change (wild-type ribosome) is 0.803% (inactive), the OD600 change was 4.53% and the RFP signal change amounted to -4.43%.

Regarding `CN1C(=O)c2cc(NC(=O)c3ccc(Cl)cc3)ccc2OC[C@H]2O[C@H](CC(=O)O)CC[C@H]21`, the GFP signal change (wild-type ribosome) was 1.69% (inactive), the OD600 change turned out to be 1.68% and the RFP signal change was -1.26%.

For the compound `CCN(CC)C(=O)C(=O)c1cn(CC(=O)NCc2ccc3c(c2)OCO3)c2ccccc12`, the GFP signal change (wild-type ribosome) was 10.3% (inactive), the OD600 change is -1.1% and the RFP signal change was 3.71%.

On to `O=C(NNC(=S)NC1CC2CCC1C2)c1ccc(Cl)cc1` (stereo unspecified), for which the GFP signal change (wild-type ribosome) is -24.6% (active), the OD600 change is -6.95% and the RFP signal change is -4.4%.

As to `CC1CCc2[nH]c3ccc(C(=O)N(C)CC(=O)Nc4cccc(F)c4)cc3c2C1` (stereo unspecified), the GFP signal change (wild-type ribosome) was -34% (inactive), the OD600 change is -74.6% and the RFP signal change is -1.58%.

As for `CCC(=O)Nc1ccc2c(c1)C(=O)N(C)[C@H]1CC[C@H](CC(=O)NCC3CCCCC3)O[C@H]1CO2`, the GFP signal change (wild-type ribosome) is -0.704% (inactive), the OD600 change was -0.374% and the RFP signal change is -0.863%.

With `COc1ccc(OC)c(NC(=O)CSc2nc(-c3ccccc3)cc(=O)[nH]2)c1`, the GFP signal change (wild-type ribosome) is -0.85% (inactive), the OD600 change was found to be -0.395% and the RFP signal change stood at -1.33%.

As to `C[C@H]1CN([C@@H](C)CO)C(=O)c2c(c3ccccc3n2C)-c2ccccc2CO[C@@H]1CN(C)CC1CCCCC1`, the GFP signal change (wild-type ribosome) was -7.33% (inactive), the OD600 change is -38.8% and the RFP signal change turned out to be 12.5%.

With `Nc1ccccc1Sc1cc(Cl)nnc1Cl`, the GFP signal change (wild-type ribosome) was 2.47% (inactive), the OD600 change was 3.13% and the RFP signal change is -2.25%.

In the case of `C[C@@H]1CN([C@H](C)CO)C(=O)Cc2cc(N(C)C)ccc2O[C@H]1CN(C)C(=O)NC1CCCCC1`, the GFP signal change (wild-type ribosome) was -0.659% (inactive), the OD600 change was found to be 5.18% and the RFP signal change is -1.29%.

In the case of `COc1ccc(-c2cc(=O)oc3cc(OC(C)C(=O)Nc4ccc(CN5CCOCC5)cc4)ccc23)cc1` (stereo unspecified), the GFP signal change (wild-type ribosome) is -20% (active), the OD600 change was -14.2% and the RFP signal change was 3.54%.

Take `CCCn1c(NC(=O)C23CC4CC(CC(O)(C4)C2)C3)nc2ccccc21`: the GFP signal change (wild-type ribosome) is -30.1% (inactive), the OD600 change came to -35.7% and the RFP signal change is 3.93%.

`N#Cc1cccc(-c2ccc(C3[C@@H]4CNC[C@H]3N4)cc2)c1` (stereo partly specified): the GFP signal change (wild-type ribosome) is -0.575% (inactive), the OD600 change came to 6.2% and the RFP signal change is 2%.

As to `Cc1cc2cc(CN(Cc3cccs3)Cc3nnnn3CC3CCCO3)c(=O)[nH]c2cc1C` (stereo unspecified), the GFP signal change (wild-type ribosome) was -7.06% (inactive), the OD600 change was -4.84% and the RFP signal change was -2.86%.

For the compound `COc1ccc(-c2cnc3c(c2)C(=O)N([C@H](C)CO)C[C@@H](C)[C@H](CN(C)C(=O)Cc2ccncc2)O3)cc1`, the GFP signal change (wild-type ribosome) was -1.52% (inactive), the OD600 change is 2.2% and the RFP signal change was -0.471%.

`C[C@@H]1CCCCO[C@@H](CN(C)C(=O)Nc2ccc(F)cc2)[C@H](C)CN([C@@H](C)CO)C(=O)c2cc(NS(C)(=O)=O)ccc2O1`: the GFP signal change (wild-type ribosome) was -0.965% (inactive), the OD600 change is -0.127% and the RFP signal change is 0.106%.

On to `COc1ccc(CN2CCN(Cc3ccc(OC)c(OC)c3OC)CC2)cc1`, for which the GFP signal change (wild-type ribosome) is 13.2% (inactive), the OD600 change is 19.1% and the RFP signal change is -0.244%.

For the compound `O=C(O)c1ccc(-n2nc(-c3ccccc3)c3ccccc3c2=O)cc1`, the GFP signal change (wild-type ribosome) is 2.07% (inactive), the OD600 change was -9.56% and the RFP signal change is -1.61%.

Take `COc1ccccc1C(=O)Nc1ccc2c(c1)C(=O)N(C)C[C@@H](OC)[C@@H](C)CN(CC1CC1)[C@@H](C)CO2`: the GFP signal change (wild-type ribosome) was -1.52% (inactive), the OD600 change was determined as -3.13% and the RFP signal change is 0.12%.

In the case of `O=C(C[C@@H]1CC[C@@H](NC(=O)C2CCOCC2)[C@H](CO)O1)Nc1ccc(-c2ccccc2)cc1`, the GFP signal change (wild-type ribosome) is -6.86% (inactive), the OD600 change amounted to -2.81% and the RFP signal change was -1.67%.

Turning to `C/C=C/c1ccc([C@@H]2[C@@H](CO)N3C(=O)CN(C(=O)Nc4cccc(OC)c4)C[C@@H]23)cc1`, the GFP signal change (wild-type ribosome) was -1.73% (inactive), the OD600 change is -7.8% and the RFP signal change turned out to be 3.44%.

For the compound `Cc1cc(C)c(C#N)c(SCc2[nH]nc3c2C(c2ccccc2)C(C#N)=C(N)O3)n1` (stereo unspecified), the GFP signal change (wild-type ribosome) is -19.3% (active), the OD600 change is -14.2% and the RFP signal change is 7.29%.

In the case of `COc1ccc(-c2ccc3c(c2)C2CC3CCN2CCC#N)cc1` (stereo unspecified), the GFP signal change (wild-type ribosome) is -28.2% (active), the OD600 change was -19.1% and the RFP signal change was -3.22%.

Take `CCCCNC(=O)C1(O)c2ccccc2NC(=O)N1c1ccc(Cl)cc1` (stereo unspecified): the GFP signal change (wild-type ribosome) was -25.8% (active), the OD600 change is -20.4% and the RFP signal change came to 0.114%.

For the compound `C[C@H](CO)N1C[C@H](C)[C@H](CN(C)CC2CCCCC2)Oc2ccc(NC(=O)CCCCCC(=O)Nc3ccccc3N)cc2C1=O`, the GFP signal change (wild-type ribosome) was 3.67% (inactive), the OD600 change was 1.29% and the RFP signal change was 2.33%.

Take `COc1ccc(NC(=O)CN(C)S(=O)(=O)c2ccccc2)cc1OC`: the GFP signal change (wild-type ribosome) was -21.4% (active), the OD600 change stood at -15.8% and the RFP signal change was found to be 5.68%.

For the compound `Nc1nc(SCC(=O)NCCN2CCOCC2)nc2sc3c(c12)CCC3`, the GFP signal change (wild-type ribosome) is 4% (inactive), the OD600 change is 8.61% and the RFP signal change worked out at -0.37%.

`O=C(NNC(=O)c1ccc2ccccc2c1)c1ccc(Cl)cc1`: the GFP signal change (wild-type ribosome) is 2.13% (inactive), the OD600 change was determined as 11.3% and the RFP signal change is -2.59%.

For `CS(=O)(=O)Nc1ccc2c(c1)[C@@H]1C[C@H](CC(=O)NCc3ccccn3)O[C@@H](CO)[C@@H]1O2`, the GFP signal change (wild-type ribosome) is 2.36% (inactive), the OD600 change was -0.375% and the RFP signal change is 1.41%.

For the compound `COc1cccc(-c2ccc([C@H]3[C@H](CO)N4CCCCN(S(=O)(=O)c5cccs5)C[C@@H]34)cc2)c1`, the GFP signal change (wild-type ribosome) is -0.886% (inactive), the OD600 change stood at -0.41% and the RFP signal change was 0.565%.

Turning to `N#Cc1ccc(-c2ccc([C@H]3[C@H](CO)N4C(=O)CN(C(=O)Cc5ccccc5)C[C@@H]34)cc2)cc1`, the GFP signal change (wild-type ribosome) is -1.02% (inactive), the OD600 change was -2.88% and the RFP signal change was found to be -0.285%.
